This is a sample that favours compounds with a hit; in the whole collection about 10% have one here.
hNpr1 antagonist: human Npr1 receptor antagonism; P16066; HEK293 hNpr1 GloSensor cGMP, ANP-stimulated luminescence; Potency, µM (top dose mostly 46.3 µM), without a hit: at the top dose activity change, negative = inhibition, hits mostly inhibitors; 1.6% of 76,000 active; AID 1347048; calls by dose curve; note: nearly all actives have a fitted effect of over 60% in size
Target sequence (P16066 whole entry, looked up): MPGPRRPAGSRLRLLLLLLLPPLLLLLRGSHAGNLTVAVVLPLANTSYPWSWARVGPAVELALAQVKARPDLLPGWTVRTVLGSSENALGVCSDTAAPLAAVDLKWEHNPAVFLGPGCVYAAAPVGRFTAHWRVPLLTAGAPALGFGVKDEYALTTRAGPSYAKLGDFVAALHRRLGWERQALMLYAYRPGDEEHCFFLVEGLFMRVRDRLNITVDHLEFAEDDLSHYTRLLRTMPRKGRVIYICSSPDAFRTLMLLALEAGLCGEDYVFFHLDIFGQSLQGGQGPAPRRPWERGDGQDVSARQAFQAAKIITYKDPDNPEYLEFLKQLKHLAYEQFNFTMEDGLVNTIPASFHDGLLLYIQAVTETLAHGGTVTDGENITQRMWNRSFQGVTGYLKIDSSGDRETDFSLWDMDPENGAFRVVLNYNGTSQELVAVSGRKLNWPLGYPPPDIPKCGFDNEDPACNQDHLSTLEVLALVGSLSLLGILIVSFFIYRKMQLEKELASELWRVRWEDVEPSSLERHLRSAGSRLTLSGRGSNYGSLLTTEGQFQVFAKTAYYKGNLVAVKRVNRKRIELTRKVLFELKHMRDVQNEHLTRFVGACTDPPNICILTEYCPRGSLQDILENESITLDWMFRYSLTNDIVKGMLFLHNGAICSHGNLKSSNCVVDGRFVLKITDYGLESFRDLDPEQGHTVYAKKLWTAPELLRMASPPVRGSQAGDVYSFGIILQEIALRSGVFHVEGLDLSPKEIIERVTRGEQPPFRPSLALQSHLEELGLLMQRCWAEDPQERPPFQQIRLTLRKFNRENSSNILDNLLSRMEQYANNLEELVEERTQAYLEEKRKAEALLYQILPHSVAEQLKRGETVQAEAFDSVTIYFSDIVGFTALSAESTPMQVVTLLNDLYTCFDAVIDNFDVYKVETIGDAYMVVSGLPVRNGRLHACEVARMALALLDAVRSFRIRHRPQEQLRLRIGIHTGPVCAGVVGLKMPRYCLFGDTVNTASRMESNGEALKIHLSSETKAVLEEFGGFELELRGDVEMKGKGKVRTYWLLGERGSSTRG
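Compound pre-incubated 30 min at room temperature on GloSensor-loaded HEK293 cells stably carrying hNpr1 and the pGS-40F cGMP biosensor. Stimulation uses hNppA at 0.1 nM final; luminescence is taken at baseline and 20 min post-agonist.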
NIH3T3 tox: kills NIH 3T3 cells. NIH 3T3 viability, CellTiter-Glo ATP luminescence, 48-72 h. Potency, µM (doses to about 96.7 µM), inactives show top-dose activity change, negative = cytotoxicity, hits mostly inhibitors. 4.3% of 94,000 active. AID 1345082; note: nearly all actives have a fitted effect of over 55% in size
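Cytotoxicity is measured as loss of cellular ATP: NIH 3T3 cells (400/well) are exposed to compound for 48 or 72 hr at 37 °C, then CellTiter-Glo luminescence is imaged after 10 min at room temperature.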
Luciferase inh: Photinus pyralis luciferase inhibition | AID 1347043 | 2.5% of 76,000 active | Potency, µM (series often up to 115 µM), usual class: inhibitors | P08659 | purified P. pyralis luciferase, luminescence, biochemical; note: nearly all actives have a fitted effect of over 65% in size
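Luminescence read by CCD imaging after purified firefly luciferase (10nM final) was added to substrate buffer holding 10uM D-luciferin and 10uM ATP, pH 7.5, pre-dosed with compound.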
GPT2 inhibitor: GPT2 alanine aminotransferase inhibition | Recombinant GPT2, coupled pyruvate oxidase/HRP Amplex Red fluorescence | Potency, µM (highest dose often 57.7 µM), without a hit: at the highest dose activity change, negative = inhibition, hits mostly inhibitors | 0.25% of 100,000 active | AID 1671188; note: nearly all actives have a fitted effect of over 60% in size
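Recombinant GPT2 (10ng/uL) with 250uM a-KG and 2mM L-alanine, 30 min at room temperature, in HEPES pH 7.5 buffer. Pyruvate detected by pyruvate oxidase/HRP/Amplex Red fluorescence after 30 min in the dark; AOA (50uM) as positive control.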
HEK cytotox: cytotoxic compounds in HEK 293 cells; HEK 293 viability, ATP luminescence (CellTiter-Glo), 48-72 h; Potency, µM (top dose mostly 115 µM), for inactives: at the top dose activity change, negative = cytotoxicity, usual class: inhibitors; 6.6% of 94,000 active; AID 1345083; note: nearly all actives have a fitted effect of over 60% in size
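qHTS cytotoxicity; HEK 293, 250 cells/well; compound pinned; 48 or 72 hr, 37 degree Celsius, 5% CO2, 95% humidity; CellTiter-Glo, 10 min RT; luminescence (ATP).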
* hit, by the source's call; i = inactive; ? = inconclusive; / = no result shown; [ ] = remark or other dose. Unless noted, calls come from the whole dose curve; as a rule, active = well fitted curve in the direction sought with a large enough effect; inconclusive = small, poorly fitted or top-dose-only effect, or another doubt; inactive = no such curve, though single readings can be large; an effect the other way counts as inactive or inconclusive. % is set by controls: 0 for no effect and ±100 for the full control effect; potency is the fitted concentration of half-maximal effect.

SMILES | hNpr1 antagonist | NIH3T3 tox | Luciferase inh | GPT2 inhibitor | HEK cytotox
CSc1ccc(-c2cccc(C(=O)NCCNC(=O)N(C)C)c2)cc1 | / | ? | / | i | 25µM*
Cc1nn(-c2ccccc2)c(C)c1[C@@H]1C=C[C@@H](NC(=O)c2ccco2)C1 | 35µM* | ? | i | 5%[88.5 µM] | ?
Cc1ccc(-c2cccc(CN3CCCC3C(=O)NC3CCC3)c2)cc1Cl (centres undefined) | / | 40µM* | / | / | 28µM*
COc1ccc(Nc2ccc3c(n2)CN(Cc2ccccc2C)C(=O)CO3)cc1 | ? | 79µM* | i | -18%[88.5 µM] | 89µM*
CN(Cc1ccc(-c2ccccc2)cc1)Cc1ccccn1 | -20%[70.6 µM] | ? | 50µM* | i | 50µM*
O=C(NCCc1ccncc1)c1cccnc1OC1CCNCC1 | -8% | i | i | i | -3%
Cc1cc(C(=O)N2CCC(c3nc(C4CCOCC4)no3)CC2)nn1C | 1% | 0% | i | 3% | i
Cc1ccc(NC(=O)N2CCC(Oc3ncccc3C(=O)N3CCCCC3)C2)cc1 (centres undefined) | -1% | i | i | 4% | -3%
COc1ccc(-c2cc3c(ccn3C)c(C(=O)NCc3cccnc3)n2)cc1OC | -4%[70.6 µM] | ? | ? | -6%[88.5 µM] | ?
CCC1Oc2ccc(NC(=O)c3ccc(F)cc3F)cc2CN(Cc2ccc(Cl)cc2)C1=O (centres undefined) | -2% | ? | i | -1% | ?
O=C(Nc1ccccc1)N1Cc2[nH]cnc2C[C@H]1c1nc(-c2ccccc2)no1 | -21%[70.6 µM] | ? | 40µM* | -16%[88.5 µM] | -10%[172 µM]
COc1ccccc1CN1CCNc2cnc(Oc3ccccc3)cc2C1 | -14%[70.6 µM] | ? | i | i | ?
O=C(Nc1ccc2c(c1)OCO2)C1CN(S(=O)(=O)c2cccnc2)CC12CCCCC2 (centres undefined) | -3% | -27% | 40µM* | 2% | -30%
O[C@@H]1C[C@@H](c2nc(-c3ccc4c(c3)OCO4)no2)N(Cc2ccncc2)C1 | ? | ? | ? | i | 89µM*
COc1ccc(OC)c(S(=O)(=O)N2CC(c3nc(CCN(C)C(C)=O)no3)C2)c1 | / | -27% | / | -3% | -20%
COC1CCCN(c2cc(-c3ccsc3)nc3c(C)noc23)C1 (centres undefined) | -1%[70.6 µM] | ? | i | ? | ?
CC1(Cc2ccc3c(c2)OCO3)CCCN(C(=O)c2cncc(Cl)c2)C1 (centres undefined) | -5% | ? | i | -32% | 32µM*
Cc1ccc(NC(=O)c2ccc3oc(-c4ccncc4)nc3c2)cc1 | / | -14%[138 µM] | / | -4%[88.5 µM] | ?
CCN(C1CCOCC1)C1CN(C(=O)c2ccncc2)C1 | 4% | i | i | i | i
Cc1nc(-c2ccccc2)n(Cc2ccc(C#N)cc2)c(=O)c1CCO | 3% | ? | i | 1% | ?
O=c1cc(N2CCOCC2)oc2c(-c3ccncc3)nccc12 | 0%[70.6 µM] | 22µM* | i | i | ?
Cc1cnccc1N1CCCN(Cc2cnc(-c3cccs3)nc2)CC1 | 0% | ? | i | 2% | ?
O=C(NCc1ccccc1)C1CCN(Cc2ccccc2-c2ccccc2F)CC1 | / | ? | / | / | 50µM*
COc1cccc(Nc2ncc(-c3ccccc3)c3c2OCC3)c1 | ? | -28%[138 µM] | 14µM* | ? | ?
CC1=C[C@@H](CN2CCC(CO)CC2)[C@H](C(C)C)C[C@H]1Cc1nnc(-c2ccncc2)o1 | 4%[70.6 µM] | -26%[138 µM] | i | -11%[88.5 µM] | -21%[172 µM]
SMILES | hNpr1 antagonist | NIH3T3 tox | Luciferase inh | GPT2 inhibitor | HEK cytotox
CC(C)CCN1CC[C@@H]2OCC(=O)N(Cc3c[nH]c4ccccc34)[C@H]2CC1 | -16%[70.6 µM] | ? | i | 1%[88.5 µM] | 100µM*
O=C(Cc1ccccc1)N1CCC2(CC1)CC(N(C(=O)c1ccccc1)C1CC1)CCO2 (centres undefined) | -14% | -17% | i | 3% | ?
O=c1cc(C2=CCOCC2)oc2c(-c3cccc4[nH]ccc34)nccc12 | -13%[70.6 µM] | ? | i | 2%[88.5 µM] | 40µM*
CC(=O)Nc1cccc(-c2nc(-c3c(C)noc3C)cc3c2cc(C)n3CCN(C)C)c1 | 7%[70.6 µM] | ? | i | ? | 79µM*
Cc1noc(C)c1-c1cc2c(cc(C)n2C)c(NCCN(C)C)n1 | -2%[70.6 µM] | ? | i | ? | ?
COc1ccc(CN2CCC3(CNS(=O)(=O)c4cnccc4O3)C2)cc1 (centres undefined) | / | i | / | i | 3%
COc1ccc(-n2nc3n(c2=O)CCN(C(=O)c2ccc(C(F)(F)F)cc2)C3)cc1 | / | 32µM* | / | i | -2%
COc1cccc(C(=O)NCc2nnc3c(-c4nc(C(C)C)no4)cccn23)c1 | 1% | -1% | i | -16% | i
CCOC(=O)c1cccc(NC(=O)N2CC[C@@H](CC(=O)Nc3ccccc3)[C@@H](CC)C2)c1 | -1% | -20% | i | 0% | -5%
NC(=O)c1ccc(-c2nc3c([nH]2)CN(c2ncnc4ccsc24)CC3)cc1 | -16% | -10% | i | -2% | 32µM*
O=C(C1CC1)N1CCC2(CC1)NC(=O)N(c1cccc(Cl)c1)N2 | -3% | ? | i | -26% | ?
COc1ccccc1Nc1ccnc(N2CCN(C(=O)NC(C)C)CC2)n1 | / | ? | / | i | ?
CCn1cc(C(CC(=O)N2CCC(C)CC2)c2cccc(Cl)c2)c2ccccc21 (centres undefined) | -16% | ? | i | i | 40µM*
Cc1c(-c2ccccc2)[nH]c2c(CNC(=O)CCn3cnnn3)cc(Cl)cc12 | 2% | ? | ? | -6% | ?
CC1=C[C@@H](CN2CCN(CCO)CC2)[C@H](C(C)C)C[C@H]1Cc1nnc(Cc2c[nH]c3ccccc23)o1 | -17% | 28µM* | i | 0% | ?
Cc1ccc(C)c(-c2cc3c(=O)n(CCNC(=O)c4ccccc4Cl)ccn3n2)c1 | -18% | 35µM* | i | i | 45µM*
COc1ccc(-c2cc(C(=O)NCC(F)(F)F)c3c(C4CCNC4)nn(C)c3n2)cc1 (centres undefined) | / | ? | / | i | 79µM*
COc1ccc(-c2cc(N3CCCC(NC(=O)c4ccc(OC)c(F)c4)C3)n[nH]2)cc1 (centres undefined) | -13% | ? | ? | ? | 40µM*
CCOC(=O)C1CCCN(C(=O)C2CC(c3ccc(CC)cc3)CN(C(=O)c3ccoc3)C2)C1 (centres undefined) | 0% | ? | i | 2% | 45µM*
CCN1c2cc(C(=O)Nc3ccc(C)c(F)c3)ccc2C(=O)N2CCCCCC21 (centres undefined) | 0% | 40µM* | i | 3% | ?

Compound activity from PubChem BioAssay.
